ATXN2 expr inh = reduces ATXN2 reporter expression in HEK-293 cells | HEK-293 ATXN2-luciferase reporter, luminescence, 24 h | Potency, µM (titrated, usually from 57 µM), inactives show at the top dose activity change, negative = inhibition, actives largely listed as inhibitors | 0.72% of 360,000 active; further: potency means the concentration at half of the fitted maximal effect; on the % scale 0 is the no-effect control and ±100 the full control effect; nearly all actives have a fitted effect of over 55% in size
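qHTS (up to 57 uM final) was run with 24 h compound exposure of reporter cells at 37 °C. Each well was multiplexed: SteadyGlo luminescence measured ATXN2-luciferase expression after a fluorogenic Gly-Phe-AFC viability readout (25 uM final).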
USP1 inh = inhibitors of human USP1/UAF1 deubiquitinase | O94782 | Potency, µM (top dose mostly 57.1 µM), without a hit: at the top dose activity change, negative = inhibition, most hits filed as inhibitors | 0.23% of 390,000 active | recombinant USP1/UAF1, Ub-Rhodamine cleavage fluorescence; further: potency means the concentration at half of the fitted maximal effect; on the % scale 0 is the no-effect control and ±100 the full control effect; nearly all actives have a fitted effect of over 60% in size
Target sequence (O94782 whole entry, looked up): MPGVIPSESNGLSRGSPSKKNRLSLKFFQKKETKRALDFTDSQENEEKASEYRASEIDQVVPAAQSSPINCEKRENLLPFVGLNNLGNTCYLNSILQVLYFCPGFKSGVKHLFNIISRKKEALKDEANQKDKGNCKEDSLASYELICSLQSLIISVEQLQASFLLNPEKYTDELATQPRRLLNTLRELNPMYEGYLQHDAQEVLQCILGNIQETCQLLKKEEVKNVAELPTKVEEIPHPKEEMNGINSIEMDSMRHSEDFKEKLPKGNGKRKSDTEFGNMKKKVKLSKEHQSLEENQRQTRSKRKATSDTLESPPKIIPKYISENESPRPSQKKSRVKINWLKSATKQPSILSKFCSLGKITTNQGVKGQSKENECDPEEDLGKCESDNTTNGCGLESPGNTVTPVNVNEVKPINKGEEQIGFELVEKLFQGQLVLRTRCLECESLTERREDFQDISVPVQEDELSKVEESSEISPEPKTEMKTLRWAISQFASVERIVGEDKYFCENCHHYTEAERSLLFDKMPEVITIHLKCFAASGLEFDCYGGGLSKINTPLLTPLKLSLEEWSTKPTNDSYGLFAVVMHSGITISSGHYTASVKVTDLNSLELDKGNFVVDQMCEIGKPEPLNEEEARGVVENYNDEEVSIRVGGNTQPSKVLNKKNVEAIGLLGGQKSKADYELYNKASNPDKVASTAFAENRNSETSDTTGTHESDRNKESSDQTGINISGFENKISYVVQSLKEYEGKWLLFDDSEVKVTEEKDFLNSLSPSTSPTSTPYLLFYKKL
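Step one: compound is pinned into 1nM USP1/UAF1 in HEPES pH 7.8 buffer with TCEP. Step two: 15 min room-temperature incubation. Step three: Ub-Rho (150nM final) starts cleavage, tracked by fluorescence over six one-minute reads.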
USP2a inh = blocks human ubiquitin-specific protease USP2a; O75604; USP2 core, Ub-CHOP2 coupled fluorogenic reporter, 485/531; Potency, µM (doses to about 38.3 µM), for inactives: at the top dose activity change, negative = inhibition, most hits filed as inhibitors; 0.01% of 330,000 active; AID 463254;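 further: potency means the concentration at half of the fitted maximal effect; plate controls were DMSO wells for no effect and full inhibition by NEM control for full effect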
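Deubiquitinase activity read as fluorescence (485/531 nm) after Ub-CHOP2 cleavage activates the enterokinase reporter on its substrate; USP2 core 10nM, Ub-CHOP2 and substrate 25nM each, 30min compound preincubation then 60min RT; data normalized to NEM, curves fitted.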
IL1B secr inh = inflammasome signaling inhibition, IL-1 beta readout | THP-1 LPS/ATP IL-1B secretion, AlphaLISA, 16 h; hits give low values | activity change, % at 57.5 µM | 4.7% of 360,000 active; in the data active means activity change below about -50%; inconclusive means mostly about -30% to -49%; further: on the % scale 0 is the no-effect control and ±100 the full control effect
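Secreted IL-1B measured by AlphaLISA bead assay after 16 h compound exposure of THP-1 cells; compounds (final up to 57.5 uM) added 1 h before LPS (250 ng/mL) and ATP (1.25 mM) stimulation; lower signal means less secretion.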
ATXN viability = reduces viability in counter-screen for ATXN expression inhibitors; AID 651635; S2 cells (HEK-293 line with an ATXN2-luciferase reporter) viability, CellTiter-Fluor protease fluorescence, 24 h; 0.49% of 400,000 active; Potency, µM (titrated, usually from 56.7 µM), hits mostly cytotoxic; further: potency means the concentration at half of the fitted maximal effect; nearly all actives have a fitted effect of over 40% in size
Starred values were filed as active, the others as inactive; i = inactive; ? = inconclusive; . = no result given; ! = not confirmed by another sample; [ ] = dose if it differs, or a comment. Only some compounds are listed: those with a hit (about 4.8% of all), similar ones and a draw of the others. Unless noted, the call rests on the fitted dose curve; in most records, active means well fitted curve in the direction sought with a large enough effect; inconclusive means small, poorly fitted or top-dose-only effect, or another doubt; inactive means no such curve, though single readings can be large; an effect the other way counts as inactive or inconclusive.

SMILES	ATXN2 expr inh	USP1 inh	USP2a inh	IL1B secr inh	ATXN viability
COc1ccccc1C(=O)N[C@@H]1c2ccccc2C2(CCN(Cc3nccs3)CC2)[C@H]1OC	.	.	.	.	i
COc1ccc(OCCNC(=O)c2ccc3nc(C)c(N(C)Cc4ccc(NC(C)=O)cc4)n3c2)cc1	3%	.	.	-8	i
CCOC(=O)N1CCC(N2CCCC(C(=O)c3ccc4cc(OC)ccc4c3)C2)CC1 (stereo not drawn)	-39%	-3%	-1%	-162*	i
O=C(Nc1cccc(S(=O)(=O)N2CCCCC2)c1)c1ccccn1	-12%	0%	0%	-84*	i
CN(CC(=O)NCc1ccc(F)cc1)CC(=O)Nc1ccc(Cl)c(C(F)(F)F)c1	?	-5%	-1%	-69*	?
CCCCCCCC/C=C\CCCCCCCC(=O)NCCc1ccc(O)c(O)c1	16µM*	-23%	?	?	25µM*
O=C(Nc1ccc(Cl)c(Cl)c1)Nc1cc(S(=O)(=O)N2CCOCC2)ccc1N1CCCC1	?	2%	-11%	-60*	i
COc1ccccc1CC(=O)Nc1ccc2c(c1)OC1(CCCC1)O2	2%	-13%	-10%	-74*	i
Cc1ccc(S(=O)(=O)N2CCCCC2)cc1NC(=O)Cn1ncc(Cl)c(Cl)c1=O	?	-9%	0%	-102*	?
COc1ccc2cc(C(=O)NCc3ccccc3CN3CCCC3)ccc2c1	?	-18%	1%	-68*	i
O=C(CC1N=C2c3ccccc3N=C(SCC(=O)Nc3cccc(Cl)c3)N2C1=O)NCc1cccs1 (stereo not drawn)	0%	-23%	.	.	?
O=C(COc1ccccc1)Nc1nc(-c2cccs2)cs1	14%	-23%	1%	-1	i
CCN(CC)CCNC(=S)Nc1ccc2nc(N3CCOCC3)cc(C)c2c1	.	4%	5%	?	i
CC(=O)NC12CC3CC(C1)CC(C(=O)N(C)Cc1cccc(Cl)c1Cl)(C3)C2	-26%	-28%	-2%	-21	i
CC1=CCC2C(=O)N(c3cccc(C(=O)NCc4ccccc4)c3)C(=O)C2C1 (stereo not drawn)	-15%	-2%	-2%	16	i
Cc1ccc2c(c1)nnn2C1CCN(S(=O)(=O)c2ccc(C(=O)N(C)C3CCCCC3)cc2)CC1	-21%	-3%	-1%	-73*	i
O=C(Nc1ccccc1)c1cccc(S(=O)(=O)N2CCCCC2)c1	.	-15%	3%	15	.
CC(OC(=O)c1ccccc1Nc1ccc(SC(F)F)cc1)C(N)=O (stereo not drawn)	-34%	-17%	3%	-75*	?
NS(=O)(=O)c1ccc(NC2=CC(=O)c3ccccc3C2=O)cc1	-16%	.	.	.	.
O=C(CCCCCNc1nc(=S)[nH]c2ccccc12)NCCc1c[nH]c2ccccc12	-10%	-14%	3%	-78*	?
CCCCNC(=S)NC(=O)c1ccc([N+](=O)[O-])cc1	22%	-3%	2%	-2	i
O=C(Cc1ccc(F)cc1)NCCc1csc(-c2cccc(F)c2)n1	-29%	-21%	.	.	i
C[C@H](CO)N1C[C@H](C)[C@@H](CN(C)Cc2ccc(Cl)c(Cl)c2)Oc2c(NC(=O)C3CCOCC3)cccc2C1=O	0%	-5%	2%	-14	?
S=C(Nc1ccc(Br)cc1Cl)N1CCCC1	60%	-17%	1%	9	?
CCOP(=O)(OCC)c1nc(-c2ccc(F)cc2)oc1NCc1ccccc1	-21%	-10%	-1%	-54*	.
SMILES	ATXN2 expr inh	USP1 inh	USP2a inh	IL1B secr inh	ATXN viability
CC(=O)Nc1cccc(NC(=O)CS(=O)(=O)c2cn(CC(=O)N(C(C)C)C(C)C)c3ccccc23)c1	15%	-23%	0%	0	i
C(=N\N(Cc1ccccc1)c1ccccc1)/c1cccnc1	-28%	-15%	2%	-19	i
CC1=NOC(=O)/C1=C/c1ccc(O)cc1	2%	-18%	-1%	-4	i
CC(C)CCNC(=O)Cc1ccc(Nc2nc(=S)[nH]c3ccccc23)cc1	9%	-18%	10%	-65*	?
Cc1cc(C)cc(NC(=O)CCc2nc3sc4c(c3c(=O)[nH]2)CCCC4)c1	8.9µM*	-15%	3%	-4	?
COc1ccccc1NC(=O)c1cc2ccccc2o/c1=N\O	5%	-5%	-1%	-18	i
Cc1ccc(-c2ccccc2[C@@H]2C[C@H]3CN(C)C(=O)[C@]34CCCN24)o1	?	?	1%	-10	i
COc1ccccc1NS(=O)(=O)c1cccc(-n2c(O)c(C=Nc3ccccc3C(=O)O)c3ccccc3c2=O)c1	-19%	?	1%	34	20µM*
CC(C)OC(=O)CSc1nnc(-c2ccc(O)cc2)n1Cc1ccccc1	-8%	-17%	0%	-17	i

Screening data (PubChem)
